From PubChem BioAssay come the findings set out here.

Experiment [1] can be described thus: yeast 75Q aggregation reduction – 75Q-TubU reporter (AID 1593). The note with it: Yeast 75Q polyglutamine aggregation reporter.
The nature of experiment [2]: restoration of touch response, mutant HTT neurons – whole organism, C. elegans mechanosensory neurons, N-terminal huntingtin (AID 1599). The following applies: C. elegans polyQ-huntingtin mechanosensory neurons, stronger effect = higher value.
The nature of experiment [3]: blockers of cytochrome c efflux from mitochondria – biochemical, purified mitochondria (AID 1603).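 Also: mouse liver mitochondria challenged with calcium chloride; signal normalized to the plate average as 100%.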 The following applies: stronger effect = lower value.
The nature of experiment [4]: polyglutamine aggregate formation blockers (AID 1604). The following applies: polyglutamine-induced protein aggregation inhibition assay; stronger effect = higher value; tested at 2.5 µM.
The nature of experiment [5]: glutamate transport activators, MN-1 cells, MN-1 cell line (AID 1612).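 Also: tested at 1 µM final; 0% = mean of DMSO vehicle wells on each plate; positive means more glutamate uptake than control and negative means less.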 The following applies: MN-1 motor neuron cells, stronger effect = higher value.
A short description of experiment [6]: 75Q-TubH aggregate inhibition, S. cerevisiae, yeast (AID 1616). The following applies: S. cerevisiae 75Q-TubH polyglutamine aggregation suppression; stronger effect = higher value.
Experiment [7] is described as follows: P. berghei load reduction in hepatocytes – cell-based, HepG2, luciferase luminescence, HepG2 viability, primary screen (AID 624349; in the data active = parasite load remaining mostly below about 12%, no sharp cut-off; inactive = mostly above about 10%;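 also: 100% = mean of DMSO negative control wells on the same plate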). The note with it: P. berghei liver stage in HepG2, luciferase luminescence, concentration not given here; parasite load remaining: stronger effect = lower value; viability: measured here: HepG2 viability without parasites.
A short description of experiment [8]: EMT-state selective cytotoxicity in co-culture – imaging, PC-3E GFP, TEM4-18 mCherry, primary screen (AID 1345086;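 active = compounds killing one labelled cell type while sparing the other, by normalised counts and ratio limits, not self-fluorescent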;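 as to all read-outs here: cells exposed to compound for 72 h before imaging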;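 as to red/green cell ratio (normalised): normalised mesenchymal count divided by normalised epithelial count so high means epithelial killing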). The following applies: PC-3E GFP / TEM4-18 mCherry co-culture, imaging cell counts, at 1 µM; for red/green cell ratio (normalised): actives lie on both sides.
A short description of experiment [9]: viability loss with induced miR-34 in A549 – imaging, A549 dox-inducible miR-34, nuclei and caspase counts, primary screen (AID 1347080;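 active = compounds whose cell count with miR-34 switched on is under 0.7 times the count with it off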). The following applies: A549 miR-34 inducible, Hoechst nuclei count, 48 h.
Experiment [10] in a line: blockers of polyQ-driven CASP3 activation – cell-based (AID 1583). The following applies: polyglutamine-induced caspase-3 activation, cell assay; stronger effect = higher value;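 tested at 10 µM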.
The target in experiment [11] is Mitogen-activated protein kinase 7 (Homo sapiens) (UniProt Q13164). Description: Gal4-ERK5 driven luciferase induction – cell-based, HTS, primary screen (AID 1508626;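 active = luciferase signal above three times the same-plate solvent-only control wells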;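 also: luciferase driven by Gal4-ERK5 fusion binding five Gal4 sites before minimal TATA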). The note with it: HeLa Gal4-ERK5 transactivation, 18 h, at 5 µM, stronger effect = higher value.
Sequence of Mitogen-activated protein kinase 7 (Homo sapiens) (Q13164 whole entry, looked up, the tested form may be a part): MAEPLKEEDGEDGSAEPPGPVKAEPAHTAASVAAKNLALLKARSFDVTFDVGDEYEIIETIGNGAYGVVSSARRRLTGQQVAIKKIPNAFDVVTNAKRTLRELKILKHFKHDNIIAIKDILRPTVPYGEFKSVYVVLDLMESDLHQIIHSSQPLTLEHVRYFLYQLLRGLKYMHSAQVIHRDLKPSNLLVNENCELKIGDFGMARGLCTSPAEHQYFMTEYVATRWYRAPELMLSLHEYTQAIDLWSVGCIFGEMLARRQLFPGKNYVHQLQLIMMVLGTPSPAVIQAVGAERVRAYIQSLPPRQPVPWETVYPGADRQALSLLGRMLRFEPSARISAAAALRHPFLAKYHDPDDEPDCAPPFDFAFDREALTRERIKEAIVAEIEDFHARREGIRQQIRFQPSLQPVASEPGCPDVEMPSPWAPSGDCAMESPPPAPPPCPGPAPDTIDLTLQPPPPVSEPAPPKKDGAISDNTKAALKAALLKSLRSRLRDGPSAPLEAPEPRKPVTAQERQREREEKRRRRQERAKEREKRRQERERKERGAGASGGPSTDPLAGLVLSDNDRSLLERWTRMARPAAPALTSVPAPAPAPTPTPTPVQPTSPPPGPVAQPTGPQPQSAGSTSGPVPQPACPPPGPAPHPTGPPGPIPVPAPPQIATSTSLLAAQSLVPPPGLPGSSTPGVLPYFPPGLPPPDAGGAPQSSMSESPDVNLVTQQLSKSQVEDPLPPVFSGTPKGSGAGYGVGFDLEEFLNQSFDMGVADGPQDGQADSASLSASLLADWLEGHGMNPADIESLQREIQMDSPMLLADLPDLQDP
Experiment [12] can be described thus: compounds altering circadian rhythm period length – cell-based, LOPAC library, luminescence reporter (AID 2774).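 Also: values are relative to mean of DMSO wells on each plate.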 The note with it: circadian reporter cells, at 7 µM, actives lie on both sides.
Experiment [13] concerns Hepatitis C virus NS3 helicase. Put plainly: blockers of NS3h binding to ssDNA – biochemical, fluorescence polarization, LOPAC1280 library, primary screen (AID 687035; in the data active = inhibition above about 37%). The note with it: Purified HCV NS3 helicase, Cy5-dT15 ssDNA binding fluorescence polarization; stronger effect = higher value; concentration not given here. For orientation: Polarisation of emitted light reports the rotation of a fluorescent probe.

The nature of experiment [14]: compounds altering Cy5-DNA-NS3h complex signal – biochemical, LOPAC1280, artefact control for HCV NS3 helicase inhibitor project (AID 687037). The note with it: Cy5-DNA-NS3h complex fluorescence interference counterscreen. In general terms: The purpose of a counterscreen is to sort out artefacts and off-target activity.
Experiment [15] has as its system Aerobactin synthetase IucA (Klebsiella pneumoniae). Put plainly: inhibition of K. pneumoniae IucA enzyme – biochemical, Tocris library, absorbance (AID 1345561).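 Also: 100% = enzyme without compound and 0% = no enzyme.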 The note with it: purified IucA enzyme assay, absorbance (OD) read-out; stronger effect = lower value;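 tested at 8 µM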.
For experiment [16], the system named is Aerobactin synthetase IucA (Klebsiella pneumoniae, hypervirulent). Put plainly: biochemical IucA inhibition screen of LOPAC library by absorbance (AID 1346212).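 Also: 100% = no compound wells and 0% = no enzyme wells.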 The following applies: IucA enzyme assay, absorbance (OD) readout; stronger effect = lower value;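 tested at 8 µM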.
The nature of experiment [17]: blockers of cellular phospholipid synthesis – cell-based, LOPAC library, screen 4, primary screen (AID 1347384). The note with it: animal cells, phospholipid biosynthesis inhibition screen; at 10 µM.
The nature of experiment [18]: galactose survival enhancers in mitochondrial complex I cybrids – cell-based, galactose medium, ATP luminescence, primary screen (AID 1645843;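 active = z-score of at least 1.8 in each of two replicates, scored against plate mean and spread of sample wells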;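 also: positive z means more ATP and so rescue of galactose-driven cybrid death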). The following applies: complex I mutant cybrid cells, 72 h, stronger effect = higher value.
A short description of experiment [19]: MELAS cybrid and Rieske KO viability enhancers – cell-based, MELAS cybrids, Rieske KO mouse fibroblasts, CellTiter-Glo, primary screen (AID 1508586;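 active = mean z-score across replicates of 1.96 or higher in either the MELAS or the Rieske mutant cell line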;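 also: z relative to plate mean and SD of compound and empty wells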). The following applies: low glucose. For orientation: ATP-based viability assays read luminescence as a measure of living cells.
[20] abbreviates: measured here: epithelial PC-3E GFP cell survival.
Where [21] appears, read: measured here: mesenchymal TEM4-18 mCherry cell survival.
The mark [22] stands for this setting: measured here: relative caspase fold change +Dox/-Dox.
Where [23] appears, read: measured here: total cells with miR-34 induction, stronger effect = lower value.
The mark [24] stands for this setting: measured here: total cells without miR-34 induction.
[25] abbreviates: stronger effect = lower value, cell number ratio, induced over uninduced.

Molecules are shown by their SMILES. Values joined by “and” are separate entries in the source; they are usually repeats but may differ in a detail not shown here. Equal values may be shown once. For some of these results: Potency and affinity values are given separately. Active and inactive are the calls of the source. Unless noted, no rule for the calls is given here.

With `CC(=O)O[C@H]1C[C@H](O[C@H]2[C@@H](O)C[C@H](O[C@H]3[C@@H](O)C[C@H](O[C@H]4CC[C@@]5(C)C(CCC6C5C[C@@H](O)[C@]5(C)[C@@H](C7=CC(=O)OC7)CC[C@]65O)C4)O[C@@H]3C)O[C@@H]2C)O[C@H](C)[C@H]1O[C@@H]1O[C@H](CO)[C@@H](O)[C@H](O)[C@H]1O` (stereo not given in full), the score in experiment [1] was 1.1. Besides, the rescue above control in [2] was 3.88. Further, in experiment [3], the cytochrome c release ratio was determined as 0.86. For the same molecule, the inhibition of aggregation in experiment [4] was found to be 100%. Further, in [5], the glutamate uptake change was -5.55%. This molecule showed an aggregation suppression score in [6] of 1.31. In experiment [7], the parasite load remaining was 31.4% (inactive) and 0.905% (inactive). For the same molecule, the viability (as a rule, the share of living cells, or the viability signal relative to a control) in [7] was 50.8% and 15.3%. Also, in [8], the red/green cell ratio (normalised) is 0.22 (inactive). The values for the normalised cell number in [8] (setting [20]) and in experiment [8] (setting [21]) were 0.27 and 0.06, respectively. For the same molecule, the fold change in experiment [9] (stronger effect = lower value) is 0.6 (active); in [9] (setting [22]) it was 2.31. For the same molecule, the cell count stood at 258 in experiment [9] (setting [23]) and 431 in experiment [9] (setting [24]).
On to `O=C1CN=C(c2ccccc2Cl)c2cc([N+](=O)[O-])ccc2N1`, for which the inhibition (in general, the relative decrease from the control value, in per cent) in experiment [10] came out at 12.9%. This molecule showed a score in experiment [1] of 0.89. The rescue above control in experiment [2] was -2.29. For the same molecule, the cytochrome c release ratio in experiment [3] was 0.98. In experiment [4], the inhibition of aggregation worked out at 52.4%. For the same molecule, the glutamate uptake change in experiment [5] is -25.1%. Moreover, the aggregation suppression score in [6] was 0.77. Further, the parasite load remaining in experiment [7] is 52.7% (inactive). This molecule also registered a viability in experiment [7] of 99.8%. Besides, the red/green cell ratio (normalised) in experiment [8] was 1.15 (inactive). Besides, the normalised cell number in experiment [8] (setting [20]) was 0.93; in experiment [8] (setting [21]), 1.07. The results for the fold change in experiment [9] (stronger effect = lower value) and in experiment [9] (setting [22]) were 0.845 (inactive) and 3.3, respectively. Moreover, the values for the cell count in experiment [9] (setting [23]) and in [9] (setting [24]) were 10900 and 12900, respectively.
Regarding `CCNC1(c2cccs2)CCCCC1=O` (stereo not given), the parasite load remaining in experiment [7] is 136% (inactive). The molecule also yielded a viability in [7] of 77%. In addition, the red/green cell ratio (normalised) in experiment [8] is 0.77 (inactive). For the same molecule, the normalised cell number in experiment [8] (setting [20]) is 1.37; in experiment [8] (setting [21]), 1.05. For the same molecule, the fold change was 0.914 (inactive) in experiment [9] (stronger effect = lower value) and 0.59 in experiment [9] (setting [22]). The values for the cell count in experiment [9] (setting [23]) and in [9] (setting [24]) were 8750 and 9570, respectively.
As to `COC(=O)[C@@H]1C[C@H](OC(C)=O)C(=O)[C@H]2[C@@]1(C)CC[C@H]1C(=O)O[C@H](c3ccoc3)C[C@]21C`, the red/green cell ratio (normalised) in experiment [8] was 1.04 (inactive). For the same molecule, the normalised cell number in [8] (setting [20]) came to 0.84; in experiment [8] (setting [21]), 0.87. Further, the luciferase signal in [11] is 52 AU (inactive).
On to `C#CCOC(=O)C1=CCCN(C)C1`, for which the period change in [12] is -0.055 h (inactive). The inhibition in [13] is -1% (inactive). Moreover, in [14], the fluorescence ratio (interference) is 1 (inactive). Besides, the remaining activity – broadly, the signal under treatment as a percentage of the control signal – in [15] is 105% (inactive); in experiment [16], 121% (inactive). The fold change in experiment [9] (stronger effect = lower value) was 1.05 (inactive); in [9] (setting [25]) it was 0.926 (inactive); in experiment [9] (setting [22]), 1.99 and 0.981. Besides, the cell count in experiment [9] (setting [23]) is 10200 and 8480; in experiment [9] (setting [24]) it was 9640 and 9160. Also, the result in [17] was inactive. For the same molecule, the z-score in experiment [18] is -0.93 (inactive) and -0.57 (inactive).
Regarding `CN1CCC(c2c[nH]c3ccc(O)cc23)CC1`, the period change in experiment [12] was -0.16 h (inactive). The inhibition in experiment [13] was -2% (inactive). Further, the fluorescence ratio (interference) in experiment [14] is 1 (inactive). In addition, the remaining activity in [15] is 116% (inactive); in [16], 119% (inactive). The fold change in [9] (stronger effect = lower value) is 1.01 (inactive); in experiment [9] (setting [25]) it was 0.949 (inactive) and 0.908 (inactive); in experiment [9] (setting [22]), 1.73 and 0.894 and 0.857. Also, the cell count in [9] (setting [23]) was 10800 and 7640 and 9030; in experiment [9] (setting [24]), 10700 and 8050 and 9950. Further, the molecule was classed as inactive in experiment [17]. The z-score in experiment [19] (MELAS cybrid survival, CellTiter-Glo 48 h, stronger effect = higher value) was -0.212 (inactive); in [19] (Rieske KO mouse fibroblast survival, CellTiter-Glo 72 h), -0.062; in experiment [18] it was 0.06 (inactive) and -0.325 (inactive).
